# Screens: PubChem, National Center for Advancing Translational Sciences (NCATS)
# Shown is part of a subset that was picked to be rich in hits.
# TbPYK inhibitor: inhibitors of Trypanosoma brucei pyruvate kinase; Q57TT1; TbPYK enzyme, Kinase-Glo Plus ATP luminescence, 45 min; Potency, µM (doses to about 76.8 µM), for the others: top-dose activity, negative = inhibition, most hits filed as inhibitors; 410,000 compounds, 0.12% hits; AID 624173; also: potency is read from the fitted curve at half-maximal effect; % is scaled to controls: 0 for no effect and ±100 for the full control effect; nearly all actives have a fitted effect of over 50% in size
#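 Assay buffer: 50 mM TEA pH 7.2, 100 mM KCl, 10 mM MgCl2, 0.05% BSA, 0.01% Tween-20. Pyruvate kinase from T. brucei plus substrate met compound, then ADP (130 uM final). Luminescence was read post 45 min RT.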
# LmPK inh: blocks Leishmania mexicana pyruvate kinase activity; Q27686; purified LmPK, Kinase-Glo ATP luminescence, 1 h; Potency, µM (highest dose often 57.5 µM), without a hit: at the top dose activity change, negative = inhibition, hits mostly inhibitors; 290,000 compounds, 0.37% hits; AID 1721; also: potency is read from the fitted curve at half-maximal effect; % is scaled to controls: 0 for no effect and ±100 for the full control effect
# Target sequence (Q27686 whole entry, looked up): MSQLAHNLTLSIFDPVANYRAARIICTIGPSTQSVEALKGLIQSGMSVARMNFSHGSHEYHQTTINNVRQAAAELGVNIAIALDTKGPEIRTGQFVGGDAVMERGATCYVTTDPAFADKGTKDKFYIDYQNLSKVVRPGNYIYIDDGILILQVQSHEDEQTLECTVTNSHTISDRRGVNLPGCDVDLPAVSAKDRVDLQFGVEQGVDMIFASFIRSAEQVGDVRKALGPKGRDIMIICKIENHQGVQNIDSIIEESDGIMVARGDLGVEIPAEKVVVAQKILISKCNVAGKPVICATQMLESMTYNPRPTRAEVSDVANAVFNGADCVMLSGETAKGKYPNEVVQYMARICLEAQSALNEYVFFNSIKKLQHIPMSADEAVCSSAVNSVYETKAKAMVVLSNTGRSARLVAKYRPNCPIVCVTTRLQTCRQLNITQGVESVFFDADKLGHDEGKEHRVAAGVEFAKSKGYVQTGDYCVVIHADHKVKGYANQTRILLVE
#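 Purified LmPK (0.1 nM) converted ADP (0.1 mM) to ATP with PEP (0.5 mM) in imidazole buffer pH 7.2 with KCl and MgCl2, 1 h at room temperature. ATP was read by Kinase-Glo luminescence; data normalized to uninhibited and no-enzyme controls.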
# FBPA Giardia inh: blocks Giardia fructose-bisphosphate aldolase activity. A8B2U2. purified Giardia FBPA. Potency, µM (highest dose often 59.6 µM), for inactives: at the highest dose activity, negative = inhibition, usual class: inhibitors. 290,000 compounds, 0.71% hits; also: potency is read from the fitted curve at half-maximal effect; % is scaled to controls: 0 for no effect and ±100 for the full control effect; nearly all actives have a fitted effect of over 55% in size
#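 40 nM FBPA preincubated 10 min at RT with compound (up to 57.5 uM final), then substrate plus GAPDH/TPI/NAD/arsenate coupling and diaphorase/resazurin added. Fluorescence read after 20 min at RT, 525/598 nm.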
# RE007 growth inh: less growth of the S. pombe RE007 Vpr strain. S. pombe RE007 Vpr strain, BacTiter-Glo ATP luminescence, 24 h. 360,000 compounds, 0.21% hits. Potency, µM (titrated, usually from 92.2 µM), for inactives: at the top dose activity change, negative = less growth, hits mostly inhibitors; active = well fitted falling curve with a large enough effect; inconclusive = small, poorly fitted or top-dose-only effect; inactive = no such curve, though single readings can be large or run the other way; also: potency is read from the fitted curve at half-maximal effect; % is scaled to controls: 0 for no effect and ±100 for the full control effect; nearly all actives have a fitted effect of over 50% in size
#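 Fission yeast strain RE007, carrying one chromosomally integrated HIV-1 vpr copy, was seeded at OD 0.01 in PMG+AL medium with 23 nL pinned compound. After 24 h at 30 °C and 99% humidity, viability was read by BacTiter-Glo luminescence.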
# Cycloheximide cs: affects cycloheximide protein synthesis inhibition readout, counter-screen | cell reporter, cycloheximide protein synthesis inhibition counterscreen | max response, % | 300,000 compounds, 12% hits; in the data active = max response mostly above about 13%, no sharp cut-off; inactive = mostly below about 14%; also: read at 38.3 µM for the half of the compounds with a filed dose; 0% is about no effect
# Shiga inhibitor: inhibitors of Shiga toxin in Vero cells; inhibition, % at 38.7 µM; Vero cells, Shiga toxin protein synthesis inhibition reporter; AID 2315; 290,000 compounds, 9.2% hits; in the data active = inhibition mostly above about 28%, no sharp cut-off; inactive = mostly below about 43%; also: 0% is about no effect
# Active calls of the source: *; ? = inconclusive; . = no result given; [ ] = dose if it differs, or a comment. Unless noted, calls follow the shape of the dose curve; as a rule, active = well fitted curve in the direction sought with a large enough effect; inconclusive = small, poorly fitted or top-dose-only effect, or another doubt; inactive = no such curve, though single readings can be large; an effect the other way counts as inactive or inconclusive.
SMILES,TbPYK inhibitor,LmPK inh,FBPA Giardia inh,RE007 growth inh,Cycloheximide cs,Shiga inhibitor
Cc1ccc(O)c(C(=O)CC(=O)c2ccc(C(C)(C)C)cc2)c1,0%,7%,4%,-1%,23*,.
Cc1cccc(NC(=S)NCc2cccs2)c1C,4%,1%,3%,13%,22*,-13
O=C(Nc1ccc(SC(F)F)cc1)c1ccc(F)cc1,-2%,-3%,-19%,-2%,37*,145*
Cn1c(=O)c2c(nc(NC3CCCC3)n2C)n(C)c1=O,-6%,4%,6%,-1%,25*,-3
COc1ccc(Nc2nc(N)nc(CSc3nc4cc(OC)ccc4s3)n2)cc1,2%,.,.,.,.,.
O=C(NCCc1ccccc1)c1cc(=O)c2ccccc2o1,0%,-4%,6%,-7%,23,28
CCN(CC)c1ccc(/C=N/NC(=O)Cc2ccc(OC)c(OC)c2)cc1,3%,10%,-5%,4%,1,21
COc1ccc2cc3cc(C(=O)N4CC(C)CC(C)C4)oc3nc2c1 (stereo not drawn),0%,-13%,.,-8%,19,23
CCc1ccc2oc(-c3ccc(OC)cc3)cc(=Nc3c(C)n(C)n(-c4ccccc4)c3=O)c2c1,-1%,3%,-10%,-27%,63*,127*
CCOc1ccccc1NC(=O)C1CCN(S(=O)(=O)c2cc(Br)cc3c2N(C(C)=O)CC3)CC1,0%,.,.,.,.,.
Cc1ccc(CCNS(=O)(=O)c2ccc3c(c2)CCN3C(=O)CCC(=O)O)cc1,1%,.,.,.,.,.
Cc1cc(C(=O)NCc2ccc3c(c2)OCO3)ccc1[N+](=O)[O-],-2%,-1%,-5%,5%,25*,23
COc1ccc(-c2noc(Cc3cccs3)n2)cc1,13%,-1%,1%,-21%,32*,82*
O=C1C(C=NCc2ccncc2)=C(O)c2ccccc21,2%,6%,4%,1%,49*,102
COc1cc(/C=C(\C#N)c2ccccn2)ccc1OCc1ccccc1Cl,0%,5%,0%,-13%,10,2
O=C(c1nc(-c2ccc(Cl)cc2)n2c1CCCCC2)N1CCN(c2ccccc2F)CC1,2%,.,.,.,.,.
Cc1ccccc1OCC(=O)Nc1ccc2oc(=O)ccc2c1,0%,2%,1%,5%,33*,54
COc1ccc(-n2c(-c3cc(-c4ccccc4)sc3N)n[nH]c2=S)cc1,9%,1%,-8%,-1%,0,-21
c1ccc(OCCCCn2cnc3ccccc32)cc1,-1%,0%,-1%,-30%,6,14
COc1cccc(C(=O)c2ncc(C(F)(F)F)cc2Cl)c1,-7%,-1%,-18%,5%,28,34*
O=S(=O)(c1ccc2c(c1)OCCO2)N1CCN(S(=O)(=O)c2ccc3nc(Cl)c(Cl)nc3c2)CC1,.,.,.,.,27*,18
N/C(=N\OC(=O)c1cc(-c2ccccc2)nc2ccccc12)c1ccc(Cl)cc1,-4%,1%,3%,-13%,-3,-8
Cc1ccc2c(c1)N=C(c1ccccc1)CC(C(Cl)Cl)=N2,-19%,?,?,-13%,37*,84*
CC1CCN(C(=O)C2CC(c3ccc(F)cc3)=NO2)CC1 (stereo not drawn),-7%,1%,4%,2%,36*,98*
Cc1ccccc1-n1c(-c2csc(C)c2C)n[nH]c1=S,?,7.9µM*,9%,14%,17*,46*
SMILES,TbPYK inhibitor,LmPK inh,FBPA Giardia inh,RE007 growth inh,Cycloheximide cs,Shiga inhibitor
O=C(CSc1nnc(-c2cccs2)o1)OC1CCCCC1,-9%,1%,7%,2%,-3,1
Cc1cc(NC(=O)C2CC2)n(-c2nc3ccccc3s2)n1,-8%,-1%,8%,-1%,18*,36*
O=C(Nc1ccc2c(c1)OCCO2)c1ccc(S(=O)(=O)N2CCCCC2)cc1,-1%,0%,-2%,8%,33*,64
CC(=O)N(C(C)=O)S(=O)(=O)c1ccc(N=NN2CCCCC2)cc1,4%,-8%,9%,-8%,-1,10
COc1ccccc1-c1cc2nc(C)c(CCC(=O)NCc3ccco3)c(C)n2n1,-7%,5%,2%,6%,14,3
Cc1cccc(NC(=O)NCC(c2ccc(F)cc2)N2CCN(C)CC2)c1 (stereo not drawn),0%,-3%,6%,15%,19*,20
O=C(Nc1ccc2oc(-c3cccnc3)nc2c1)c1cccc(Br)c1,-2%,.,.,.,.,.
COc1ccc(Oc2ncc3ncc(=O)n(CCC#N)c3n2)cc1,2%,.,-13%,.,.,.
CCC(CC)C(=O)Nc1ccc(S(=O)(=O)N2CCC(c3nc4ccccc4s3)CC2)cc1,0%,.,.,.,.,.
O=C(N/N=C/c1ccc2c(c1)OCO2)c1cc(-c2ccccc2)nc2ccccc12,0%,5%,4%,18%,-1,1
CCOC(=O)c1c(/N=C/C2=C(O)CC(C)(C)CC2=O)sc(C(C)=O)c1C,-3%,0%,-1%,-15%,23*,57*
COCC(=O)N1CCCC(C(=O)c2ccc(-c3ccccc3)cc2)C1 (stereo not drawn),-2%,-8%,6%,-1%,11*,12
O=C(Nc1ccc(CN2CCOCC2)cc1)c1ccco1,-2%,4%,7%,-9%,28*,51*
COc1ccc(C(=O)NC(=S)N2CCN(c3ccccc3OC)CC2)cc1,0%,1%,16%,?,5,-11
Cc1ccc(-c2nc(CCNC(=O)C(=O)Nc3ccc(F)cc3F)cs2)cc1,-5%,.,.,.,.,.
Cc1cc2ccccn2c1C(=O)c1cc([N+](=O)[O-])cc([N+](=O)[O-])c1,-2%,10%,-6%,-10%,2,-6
Cc1cc(C)c2c(N)c(C(=O)Nc3ccccc3F)sc2n1,0%,-2%,3%,-15%,34*,41*
O=C1NC(=O)C(=Cc2ccc(-c3cc(Cl)ccc3[N+](=O)[O-])o2)C(=O)N1,18µM*,-3%,-21%,3%,-1,-3
CCN(Cc1ccccc1)C(=O)Cn1c(=O)oc2cc(S(=O)(=O)N3CCCCCC3)ccc21,-7%,.,.,.,.,.
Cc1ccc2c(c1)c1c(c(=O)n(Cc3ccccc3)c(=O)n1Cc1cccc(C(F)(F)F)c1)n2C,5%,.,.,.,.,.
Clc1ccc(/C=C\c2nccc3c2[nH]c2ccccc23)cc1,2%,4%,-18%,3%,15,26
CC1C(=O)N(C)C(=O)c2nc[nH]c21 (stereo not drawn),.,.,1%,.,.,.
CCOc1ccc(OCC)c(NC(=O)CC(C)n2nc(C)cc2C)c1 (stereo not drawn),-6%,.,.,.,.,.
Oc1ccccc1-c1nc2cnccn2c1Nc1ccc2c(c1)OCCO2,2%,0%,9%,-21%,30*,51*
